Source: PubChem BioAssay
NS1 function inh – qHTS Assay for Inhibitors of Influenza NS1 Protein Function. Potency, µM (series often up to 46.1 µM). 270,000 compounds, 0.4% hits; calls by dose curve; also: actives are rising curves; nearly all actives have a fitted effect of over 50% in size
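Compounds were scored for reversing the slow growth caused by influenza A NS1 in S. cerevisiae, measured by optical density at 600 nm. Assay medium contained 2% galactose at pH 6.0; NS1-free yeast of the same strain were the positive control.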
AMA1-RON2 inh – qHTS for Inhibitors of AMA1-RON; Towards Development of Antimalarial Drug Lead: Primary Screen. 360,000 compounds, 0.2% hits. AlphaScreen AMA1-biotinylated RON2 peptide binding. Potency, µM (doses to about 58.2 µM), hits mostly inhibitors; also: nearly all actives have a fitted effect of over 45% in size
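AMA1 (3D7) with his tag at 25 nM final met compounds first, then biotinylated RON2 peptide at 25 nM; detection used donor plus acceptor beads, 10 µg/mL apiece, read by AlphaScreen after 30 min at room temperature.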
Pf growth 48h – Primary qHTS for delayed death inhibitors of the malarial parasite plastid, 48 hour incubation; P. falciparum luciferase growth in erythrocytes, 48 h; Potency, µM (highest dose often 28.7 µM), actives largely listed as inhibitors; 310,000 compounds, 5.9% hits
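In quantitative HTS format, infected erythrocytes bearing luciferase-reporter parasites were treated for a single generation at 37 C. Luminescence after adding detection reagent served as the growth measure.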
Sm TGR block – qHTS Assay for the Inhibitors of Schistosoma Mansoni Peroxiredoxins | Schistosoma mansoni thioredoxin glutathione reductase (TGR), Q962Y6 | purified TGR, DTNB reduction, TNB absorbance 405 nm | Potency, µM (doses to about 114 µM), hits mostly inhibitors | 360,000 compounds, 3% hits | AID 485364, 2010; also: nearly all actives have a fitted effect of over 60% in size
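TGR 20 nM + NADPH 100 uM (dispensed conc.), cpd preinc 15 min RT; start with NADPH (500 uM addition) then DTNB (15 mM addition). Kinetic TNB absorbance, 405 nm filter. Four-parameter Hill fit across titration.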
Pf growth 96h – Primary qHTS for delayed death inhibitors of the malarial parasite plastid, 96 hour incubation; P. falciparum luciferase reporter growth, 96 h; 320,000 compounds, 6.9% hits; Potency, µM (series often up to 28.7 µM), usual class: inhibitors; AID 504834, 2011
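Luminescence readout: decreased luciferase signal marks inhibited growth of reporter-expressing P. falciparum in infected red cells (2% hematocrit, 0.05% parasitemia final), exposed to compound two generations (96 h, 37 C, 5% CO2).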
A number is an active result; 0 = inactive; ? = inconclusive; - = no result shown; [ ] = another dose, or the depositor's remark. Rows were chosen to be rich in hits. Some 11% of all compounds tested hit in one or more screens of this group. Unless noted, calls follow the shape of the dose curve; as a rule, active = well fitted curve in the direction sought with a large enough effect; inconclusive = small, poorly fitted or top-dose-only effect, or another doubt; inactive = no such curve, though single readings can be large; an effect the other way counts as inactive or inconclusive.

SMILES | NS1 function inh | AMA1-RON2 inh | Pf growth 48h | Sm TGR block | Pf growth 96h
COc1ccc(NC(=O)CCN2CCN(Cc3ccccc3)CC2)c(OC)c1 | 0 | 0 | ? | 0 | 0
COc1ccc(O)c(/C=N/Nc2nc(Nc3ccccc3)nc(-n3nc(C)cc3C)n2)c1 | 0 | 0 | 1.9µM | 0 | 2.1µM
N#Cc1c2c(c(NCCOCCO)n3c1nc1ccccc13)CCCC2 | - | 0 | ? | 0 | 0
CCC(C)(C)NC(=O)C(c1cccn1C)N(Cc1ccc(OC)cc1)C(=O)Cn1nnc2ccccc21 (centres undefined) | 0 | 0 | 9.28µM | 0 | ?
CSCCC(NS(=O)(=O)c1ccc2c(c1)oc(=O)n2C)C(=O)NCc1cccs1 (centres undefined) | 0 | 0 | 0 | 0 | 0
C=CCn1c(SCCCc2ccccc2)nc2c1c(=O)[nH]c(=O)n2C | 0 | 0 | ? | 0 | 4.1µM
COc1ccccc1CSc1nc2n(n1)C(c1ccccc1)C(C(=O)Nc1ccc(C)cc1)=C(C)N2 (centres undefined) | - | - | - | 0 | -
CCCC(=O)Nc1c(C)n[nH]c1C | 0 | 0 | 0 | 0 | 0.59µM
Cc1onc(-c2ccccc2)c1C(=O)NCc1ccccn1 | 0 | 0 | ? | 0 | -
Cc1c(Cl)c([N+](=O)[O-])nn1CC(=O)N1CCN(C23CC4CC(CC(C4)C2)C3)CC1 | 0 | 0 | 12µM | 0 | 0
O=C(Nc1ccccc1)c1ccc(NCCN2C(=O)CCC2=O)c([N+](=O)[O-])c1 | 0 | ? | 0 | - | 0
FC(F)(F)c1cccc(Cc2noc(CN3CCSCC3)n2)c1 | 0 | 0 | 0 | 0 | 0
Cc1cc(C)c2nc(/N=C(\N)NC(=O)Nc3ccccc3)nc(C)c2c1 | ? | 0 | 1.9µM | 0 | 13µM
COc1ccc(C(=O)Nc2ccc3ccccc3c2)cc1OC | 0 | 0 | 0 | 0 | 0
N=c1ccn(Cc2cccc(F)c2)cc1 | 0 | 0 | 2.3µM | 0 | 0
Cc1ccc(-c2c(C(=O)N/N=C/c3ccc(C)o3)nnn2-c2nonc2N)cc1 | 0 | 0 | ? | ? | 2.3µM
Cc1cc(C)cc(NC(=O)Cc2c(C(=O)O)c(C)cn2C)c1 | - | - | - | 0 | -
Cc1cccc(CN2CCN(C3CN(Cc4cn(Cc5ccccc5)nn4)S(=O)(=O)C3)CC2)c1 (centres undefined) | - | 0 | - | - | -
CNC(=O)c1ccsc1NC(=O)c1ccc(S(=O)(=O)N2CCCc3ccccc32)cc1 | ? | 0 | 12µM | 0 | 9.3µM
O=C(CC(=O)c1ccccc1)Nc1ccccc1C(F)(F)F | 0 | 0 | 0 | 0 | 12µM
Cc1[nH]c2ccccc2c1C1(O)C(=O)N(Cc2ccc3c(c2)OCO3)c2ccccc21 (centres undefined) | 0 | ? | 0 | 0 | 13.1µM
Cc1ccc(Oc2ccc(NC(=O)c3ccco3)cc2)cc1 | 0 | 0 | 0.93µM | 0 | 0
O=C1CN(C(=O)c2c(F)cccc2Cl)C(c2ccc(F)cc2)c2cc(Br)ccc2N1 (centres undefined) | - | - | - | 0 | -
O=C1Cc2ccccc2N1c1ccccc1 | 0 | 0 | - | 0[11.4 µM] | -
N#CCCN(C(=O)COC(=O)C1CCN(S(=O)(=O)c2cccs2)CC1)c1ccccc1 | - | 0 | 0 | 0 | 0
SMILES | NS1 function inh | AMA1-RON2 inh | Pf growth 48h | Sm TGR block | Pf growth 96h
O=C(NCC(=O)N1CCN(c2ccccc2O)CC1)c1cccs1 | - | 0 | 0 | 0 | 0
O=C1NC(c2ccccc2)C(C(=O)c2cccs2)C(O)(C(F)(F)F)N1 (centres undefined) | 0 | 0 | 0 | 31.6µM | 0
CC1(C(=O)NS(=O)(=O)Cc2ccccc2)CCN1C(=O)Cc1cc(F)ccc1F (centres undefined) | - | 0 | - | - | -
Cc1cccc(NC(=O)C2CCCN(S(=O)(=O)c3c(C)nn(C)c3C)C2)n1 (centres undefined) | 0 | 0 | 0 | 0 | 12µM
c1cc(CNc2ccc3c(c2)OCO3)ccn1 | 0 | 0 | ? | ? | -
CCOC(=O)[C@H]1[C@H]2COc3cc(OC)ccc3[C@@H]2N2C(=O)c3cc(F)ccc3NC(=O)[C@@]12C | - | 0 | 9.28µM | 0 | 10.4µM
Cc1n[nH]c(=S)c2nn(-c3cccc(Cl)c3)c(C)c12 | 0 | - | 0 | 79µM | 0
CN1C(=O)c2oc3ccccc3c(=O)c2C1c1ccncc1 (centres undefined) | 0 | 0 | 0 | 44.7µM | 0
CCOc1ccc(NC(=O)N2CCN(C(=O)c3nsc4ccccc34)CC2)cc1 | - | - | - | 0 | -
CCC1(c2ccccc2)NC(=O)N(CC(=O)Nc2cccc(S(=O)(=O)N3CCCC3)c2)C1=O (centres undefined) | - | 0 | ? | 0 | 0
COc1ccc(C2c3ccc(O)cc3Oc3ncn(CC(C)C)c(=N)c32)cc1 (centres undefined) | 0 | 0 | 5.22µM | 0 | 0
CN1C2CCC1/C(=C/c1cccn1C)C(=O)/C2=C\c1cccn1C | 0 | ? | 0 | 35µM | 0
Cc1cccc(OCc2nnc(SCCC(=O)O)n2-c2ccccc2)c1 | 0 | 0 | 0 | 79.4µM | ?
COc1ccccc1CN1CCc2c([nH]c3ccccc23)C1 | 0 | ? | ? | 0 | 0
Cc1ccc(C2Nc3ccc4ccccc4c3C3=C2C(=O)CC(C)(C)C3)o1 (centres undefined) | 0 | 0 | 15µM | 0 | ?
O=C(O)c1ccccc1-n1c2ccccc2c2ccccc21 | 0 | 0 | 0 | 0 | 0
CN1CCN(c2ccc(CNC(=O)C3(C)Cc4c(-c5ccc6c(c5)OCO6)ccnc4O3)cc2)CC1 (centres undefined) | - | 0 | - | - | -
Oc1c(C(c2ccc(F)cc2)N2CCOCC2)sc2nc(-c3ccco3)nn12 (centres undefined) | - | - | - | 0 | -
CNC(=O)c1c(NC(=O)c2ccc(S(=O)(=O)N3CCCCC3C)cc2)sc2c1CCN(C)C2 (centres undefined) | 0 | 0 | ? | 0 | 10µM
Nc1ccccc1N=Nc1ccccc1N | 0 | 32µM | 0 | 0 | 0
CCc1ccc(C(=O)c2cn(CC(=O)Nc3ccc(F)cc3)c3ccc(OC)cc3c2=O)cc1 | - | - | - | 0 | -
COc1ccc(C2c3ccc(O)cc3Oc3ncn(Cc4ccco4)c(=N)c32)cc1OC (centres undefined) | 0 | 0 | ? | 0 | 0
Cc1cc(C)nc(/N=C(\N)N(Cc2ccccc2)Cc2ccccc2)n1 | 0 | 0 | ? | 0 | 10µM
CCOC(=O)c1ccc(Nc2nc(C)cc(C)n2)cc1 | 0 | 0 | 0[0.00184 µM] | 0 | 0
COc1cccc(C2N(Cc3ccccc3)C(=O)C2(F)F)c1OC (centres undefined) | 0 | 0 | 0 | 0 | 0
SMILES | NS1 function inh | AMA1-RON2 inh | Pf growth 48h | Sm TGR block | Pf growth 96h
O=C(N/N=C/c1cc([N+](=O)[O-])ccc1O)c1ccncc1 | 0 | 0 | 8.3µM | 0 | ?
S=C(N/N=C/c1cccc2ccccc12)Nc1cccc(Cl)c1 | ? | 0 | ? | 0 | 2.9µM
C[C@]12c3[nH]c4ccc(Cl)cc4c3CCN1C(=O)[C@@H](CC(=O)NCc1ccco1)C[C@@H]2C(=O)N1CCOCC1 | - | 0 | - | - | -
Cc1ccc(S(=O)(=O)NCC(C)n2cncn2)cc1C (centres undefined) | 0 | 0 | 0 | 0 | 0
Cc1cc(N2CCN(C)CC2)nc2ccc(NC(=S)N3CCN(c4ccc(F)cc4)CC3)cc12 | - | 0 | 0 | 0 | 3.7µM
CCOC(=O)[C@H]1[C@H]2COc3ccc(Cl)cc3[C@@H]2N2C(=O)CN(Cc3ccc(OC)cc3)C(=O)[C@@]12C | - | 0 | 7.38µM | 0 | 6.57µM
COc1ccc(C(NC(=O)CC(C)C)NC(=O)CC(C)C)cc1OC | 0 | 0 | 0 | 0 | 10.4µM
CCCCn1c(SCC(=O)NCc2ccco2)nnc1-c1ccoc1C | 0 | 0 | 0 | 28.2µM | 0
